# About 83,000 compounds went through this panel and 20% of them were active in at least one assay; those are over-represented in the sample as a whole.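 Step 1: grow cells in 96-well plates. Step 2: add test compound at a single concentration. Step 3: incubate 48 h. Step 4: record percent growth.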 Calls of active or inactive are those of the source. Rule for the calls: active = growth percent below 10; inactive = the rest.
# System: NCI-H226 lung
# Experiment: NCI-60 one-dose screen, 48 h (100 = growth as untreated, 0 = no growth, -100 = all killed)
# Details: 10 µM
row,SMILES,growth
1,O=C(/C=C/c1ccc(Cl)cc1)c1ccc(Br)cc1,108% (inactive)
2,Cc1cc2cc3c(=O)[nH]c(=O)cc-3n(CC(O)C(O)C(O)CO)c2cc1C (stereo not given),110% (inactive)
3,N#Cc1cnc2ccc(NCc3cnc[nH]3)cc2c1Nc1ccc(F)c(Cl)c1,88.2% (inactive)
4,Cn1c(=O)c2[nH]c(C(O)c3ccc(Cl)cc3)nc2n(C)c1=O (stereo not given),103% (inactive)
5,Cc1ccc(S(=O)(=O)Nc2cccc3[nH]c(C(F)(F)F)nc23)cc1,68.4% (inactive)
6,CCCCCCCOc1cccc(/C=C2/C(=O)N=C3SCCCN32)c1,64.5% (inactive)
7,Cc1ccc(C)c(S(=O)(=O)NC2c3ccccc3Oc3ccccc32)c1,90.3% (inactive)
8,Nc1nc2c(nnn2C2CC(O)C(CO)O2)c(=O)[nH]1 (stereo not given),50% (inactive)
9,Cc1nc2cc(-n3c(-c4ccc(F)cc4)nc4ccccc4c3=O)ccc2n1Cc1ccccc1,3.55% (active)
10,CCN(CCCNC(=O)Cc1cc(=O)oc2cc(N(C)C)ccc12)CCNc1ccnc2cc(Cl)ccc12,93.1% (inactive)
11,COc1cc(-c2nc3ccccc3[nH]2)ccc1OCC(=O)N=Nc1c(O)[nH]c2ccccc12,105% (inactive)
12,O=C(OCc1ncc(-c2ccc(C(F)(F)F)cc2)c(NC2CCCCCC2)n1)c1c(F)c(F)c(F)c(F)c1F,77.7% (inactive)
13,COc1cc(C2=Nc3c/c(=C\c4c(O)[nH]c5ccc(Cl)cc45)ccc3=N2)cc(OC)c1OC,55.4% (inactive)
14,COc1ccc(OC)c([N+](=O)[O-])c1C=O,92% (inactive)
15,COc1ccc(-c2nnc(COc3ccc(NC(=O)Nc4cccc(C(F)(F)F)c4)cc3F)o2)cc1,87.9% (inactive)
